D1 potentiator: enhances dopamine response at the human D1 receptor; P21728; HEK293 TREx D1 cells, calcium flux, dopamine EC20 potentiation; potentiation, % at 10 µM; actives 0.036% (n = 360,000); in the data active means potentiation above about 30%
D1 agonist: activates the human D1 dopamine receptor; P21728; HEK293 T-REx D1 cells, calcium flux, agonist mode; activation, % at 2 µM; actives 1% (n = 360,000); AID 504660; in the data active means activation above about 30%
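Tetracycline-induced HEK293 TREx D1 cells, force-coupled to calcium signalling, were dye-loaded with a no-wash calcium kit. Compound was pin-added after a 10 s baseline. Fluorescence was read kinetically at 1 cycle/s for 180 s, with calcium rises flagged as agonism.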
D1 antagonist: blocks dopamine activation of the human D1 receptor; P21728; HEK293 TREx D1 cells, calcium flux, dopamine EC80; stronger effect = lower value; activity change, negative = inhibition, % at 10 µM; actives 3.2% (n = 360,000); AID 504652; in the data active means activity change below about -30%
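Kinetic fluorescence of a calcium dye serves as the read-out. D1-expressing Hek293 Trex cells, induced overnight at 30 C, are exposed to compound for 180 s before an EC80 dopamine addition, then read 180 s further.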
Eya2 inh: inhibitors of human Eya2 phosphatase activity | O00167 | recombinant Eya2, OMFP fluorescence dephosphorylation (OMFP is methylfluorescein phosphate) | Potency, µM (highest dose often 76.9 µM), usual class: inhibitors | actives 0.006% (n = 330,000) | AID 488837
Target sequence (O00167 whole entry, looked up): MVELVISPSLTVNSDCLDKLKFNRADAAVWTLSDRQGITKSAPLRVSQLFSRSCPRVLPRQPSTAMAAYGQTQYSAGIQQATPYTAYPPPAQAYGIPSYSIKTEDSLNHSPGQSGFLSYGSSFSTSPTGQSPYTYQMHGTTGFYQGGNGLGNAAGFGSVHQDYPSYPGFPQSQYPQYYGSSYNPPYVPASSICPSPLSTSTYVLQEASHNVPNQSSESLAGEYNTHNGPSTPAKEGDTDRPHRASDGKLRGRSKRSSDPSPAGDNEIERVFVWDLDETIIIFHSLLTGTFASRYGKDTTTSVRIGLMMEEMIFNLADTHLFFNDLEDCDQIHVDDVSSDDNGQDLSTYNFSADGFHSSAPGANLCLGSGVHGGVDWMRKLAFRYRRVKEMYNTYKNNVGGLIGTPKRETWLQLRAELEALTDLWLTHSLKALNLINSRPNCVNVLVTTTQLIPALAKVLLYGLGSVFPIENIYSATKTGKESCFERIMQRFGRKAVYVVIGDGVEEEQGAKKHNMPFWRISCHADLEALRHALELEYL
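Eya2 protein (added as 0.2 uM solution) was preincubated with compound for 10 min at ambient temperature in 50 mM HEPES pH 7.5, 50 mM NaCl, 5 uM MgCl2, 0.05% BSA, 1 mM DTT. OMFP (added at 50 uM) then reacted 10 min; fluorescence read at 485/525 nm.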
USP2a inh: USP2a (human) protease inhibition; O75604; actives 0.01% (n = 330,000); Potency, µM (series often up to 38.3 µM), usual class: inhibitors; USP2 core, Ub-CHOP2 coupled fluorogenic reporter, 485/531
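Deubiquitinase activity read as fluorescence (485/531 nm) after Ub-CHOP2 cleavage activates the enterokinase reporter on its substrate; USP2 core 10nM, Ub-CHOP2 and substrate 25nM each, 30min compound preincubation then 60min RT; data normalized to NEM, curves fitted.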
GALK inh: galactokinase (human) inhibition; P51570; Purified GALK, Kinase-Glo residual ATP luminescence; Potency, µM (titrated, usually from 57.5 µM), usual class: inhibitors; actives 0.007% (n = 270,000)
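Quantitative HTS: GALK 5 nM, ATP 35 uM, galactose 100 uM, 1 h room temperature, then luciferase-based ATP detection.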
Hits are given with their value; n = inactive; u = inconclusive; x = not tested or not shown. Sampled rows, rich in hits. Any-hit rate of the full collection: about 3.9%. Unless noted, the call rests on the fitted dose curve; in most records, active means well fitted inhibition curve with a large enough effect; inconclusive means small, poorly fitted or top-dose-only effect, or effect the other way; inactive means flat fitted curve, though single readings scatter.

SMILES | D1 potentiator | D1 agonist | D1 antagonist | Eya2 inh | USP2a inh | GALK inh
COC(=O)C1=C(c2ccc(-c3ccccc3)c(F)c2)C[C@@H]2CC[C@H]1N2C(=O)NCCO | n | n | -40 | n | n | x
Nc1ccc2nonc2c1[N+](=O)[O-] | n | 92 | n | u | u | n
N[C@@H](Cn1ccc(=O)[nH]c1=O)C(=O)O | x | x | x | n | x | x
N=C1SCC(=O)N1Cc1ccccc1 | n | n | -31 | n | n | n
NC(=O)CSc1nnc([C@@H](N)Cc2c[nH]c3ccccc23)o1 | n | n | -44 | n | n | n
O=C(O)Cn1cc(/C=C2\C(=O)NC(=O)N(c3ccc(Br)cc3)C2=O)c2ccccc21 | n | n | -31 | n | n | n
Cc1c(C)n(O)c2ccc3nonc3c12 | n | n | n | u | n | n
CC(C)c1ccc(OCC(=O)N2CCN(CCc3ccncc3)CC2)cc1 | n | n | n | x | x | x
CCCC12CN3CC(C)(CN(C1)C3c1ccccn1)C2=O (configuration not stated) | n | n | n | x | x | x
COC(=O)C1=C(c2ccccc2OCc2ccccc2)C[C@@H]2CC[C@H]1N2C(=O)NCCc1ccc(F)cc1 | n | n | -39 | n | n | x
Cc1ccc(C)c(CN2C(=O)c3ccccc3Sc3ccc(C(=O)N4CCC5(CC4)OCCO5)cc32)c1 | n | n | n | x | x | x
COc1cc(OC)c(OC)cc1CNCCc1ccc(OC)c(OC)c1 | n | n | n | n | n | n
CCCCNC(=S)N1CCn2cccc2C1c1cccnc1 (configuration not stated) | n | n | n | n | n | n
O=C(Nc1ccc(Cl)cc1)OC1CN2CCC1CC2 (configuration not stated) | n | 30 | n | n | n | x
O=C(Nc1cccc(Cl)c1)OC1CN2CCC1CC2 (configuration not stated) | n | n | -38 | n | n | n
O=C(N[C@H]1CN2CCC1CC2)c1ccc(Cl)cc1 | x | x | x | n | x | x
Cc1c(C=O)c2ccccc2n1Cc1ccccc1 | n | n | n | n | n | x
CCCOc1ccc(C2SCC(=O)Nc3c2c(C)nn3-c2cccc(C)c2)cc1OC (configuration not stated) | n | n | n | x | x | x
Cc1ccc(-n2c(/C=C/c3ccc(Br)s3)nc3ccccc3c2=O)cc1C | n | n | n | x | x | x
Cc1c2ccncc2c(C)c2c1[nH]c1ccccc12 | n | 33 | n | n | n | n
O=C(Nc1ccccc1F)OC1CN2CCC1CC2 (configuration not stated) | n | n | n | n | n | x
CN1CCN(C(=O)COc2ccc3ccccc3c2)CC1 | n | n | n | n | n | n
Cn1ncnc2c(=O)n(C)c(=O)nc1-2 | n | n | n | 20µM | n | 1.3µM
N#Cc1ccccc1NC(=O)c1cccn(Cc2ccccc2)c1=O | n | n | x | x | x | x
COC(=O)C1=C(c2ccc(C(C)=O)cc2)C[C@@H]2CC[C@H]1N2C(=O)NC(C)C | n | n | -91 | n | n | x
SMILES | D1 potentiator | D1 agonist | D1 antagonist | Eya2 inh | USP2a inh | GALK inh
O=C(COc1ccc2ccccc2c1)N1CCN(C2CCN(Cc3ccccc3)CC2)CC1 | n | n | -46 | n | n | n
O=C(Nc1ccccc1Cl)OC1CN2CCC1CC2 (configuration not stated) | n | n | -38 | n | n | n
O=C(Nc1ccc2c(c1)OCO2)c1cccn(Cc2ccc(F)cc2)c1=O | n | n | x | x | x | x
N#CCCN | x | x | x | n | x | x
O=C(COc1ccccc1[N+](=O)[O-])N1CCN(CCc2ccncc2)CC1 | n | n | n | x | x | x
Cc1ccc(NC(=O)Cn2cc(C(=O)c3ccccc3)c3ccccc32)cc1 | n | n | n | x | x | x
CC12CCC(=O)C=C1CCC1C2CCC2(C)C(O)CCC12 (configuration not stated) | n | n | n | n | n | n
Cn1cc(C(=O)N2CCCCC2)c2ccccc21 | n | n | -30 | n | n | n
Nc1ccc2ccc3cccc[n+]3c2c1 | n | 131 | n | u | u | n
CCN(CC)CCCN=C(C)c1c(O)n(-c2ccccc2)c(=O)[nH]c1=O | n | n | n | n | n | n
CN1C(=O)COc2c(C(=O)NC3CN4CCC3CC4)cc(Cl)cc21 (configuration not stated) | n | n | n | n | n | n
C[C@H](O)[C@H]1CC[C@H]2[C@@H]3CCC4=CC(=O)CC[C@]4(C)[C@H]3CC[C@]12C | n | n | -33 | n | n | n
O=Cc1c(C(=O)O)n(Cc2ccc(Cl)cc2)c2ccccc12 | n | 54 | n | u | u | n
CCCCCc1nc2c(c(=O)c3ccccc3n2C)c(=O)n1C1CCCCCC1 | n | 191 | -55 | n | n | n
N#CC(C#N)=Cc1ccc(N2CCCC2)cc1 | n | 37 | n | n | n | n
CN(C)c1ccc(C=C(C#N)C#N)cc1 | n | n | n | n | n | n
COc1ccc(CNCCc2cccc(F)c2)c2ccccc12 | n | 37 | n | n | n | n
CCN1CCN(S(=O)(=O)c2ccc(Cl)nc2)CC1 | n | n | -35 | n | n | n
COC(=O)C1=C(c2ccc(C(C)=O)cc2)C[C@@H]2CC[C@H]1N2C | n | n | n | n | n | x
CCOc1ccccc1CN1C2CCC1CC(c1ccc(C)cc1)C2 (configuration not stated) | n | n | -41 | n | n | n
COC(=O)c1ccc(NC(=O)c2cccn(Cc3ccccc3C)c2=O)cc1 | n | n | n | x | x | x
COc1ccc(CNCCc2ccc(Cl)cc2)c(OC)c1OC | n | n | -70 | n | n | n
Nc1c(C(=O)OCc2ccccc2)c2nc3ccccc3nc2n1Cc1cccs1 | n | n | -30 | n | n | n
N#Cc1c(/N=C/c2ccc(O)cc2O)sc2c1C1CCN2CC1 | n | 34 | n | n | n | n
COc1ccc(CNCCc2c(C)[nH]c3ccc(OC(F)(F)F)cc23)c(OC)c1 | n | 99 | -55 | n | n | x
SMILES | D1 potentiator | D1 agonist | D1 antagonist | Eya2 inh | USP2a inh | GALK inh
CCCCCc1nc2ccccc2c(=O)n1-c1ccc(C)cc1 | n | n | n | x | x | x
O=C(CSc1ccc(Cl)cc1)NC1=NN(c2ccccc2)C(=O)C1 | n | n | n | n | u | n
CCCCCCCCCCCCCCCC[N+](C)(C)C | n | 31 | n | n | n | x
COC(=O)C1=C(c2ccccc2OCc2ccccc2)C[C@@H]2CC[C@H]1N2C(=O)NCc1ccccc1 | n | n | x | n | n | x
CCC(=NCCCN(CC)CC)c1c(O)n(-c2ccccc2)c(=O)[nH]c1=O | n | n | -33 | n | n | n
CNC(=S)N1CCn2cccc2C1c1cccnc1 (configuration not stated) | n | n | -33 | n | n | n
CCC(C)OC(=O)c1c(N)n(Cc2cccs2)c2nc3ccccc3nc12 (configuration not stated) | n | n | n | n | n | n

Compound activity deposited in PubChem BioAssay by National Center for Advancing Translational Sciences (NCATS).
